Pf Dd2 inh: inhibitors of Plasmodium falciparum Dd2 growth; P. falciparum Dd2 growth, SYBR Green, 72 h; Potency, µM (highest dose often 28.9 µM), inactives show top-dose activity, negative = inhibition, actives largely listed as inhibitors; 120,000 compounds, 4.3% hits; active means well fitted inhibition curve with a large enough effect;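 further: plate controls were DMSO vehicle for no effect and reference drug for full effect; nearly all actives have a fitted effect of over 65% in size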
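Readout: SYBR Green fluorescence, 485 nm excitation, 535 nm emission, after ~16 h lysis at 37C. Before that, Dd2-infected red cells (2.5% hematocrit) grew 72 h with compound, 29 uM top final concentration.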
Starred values were filed as active, the others as inactive; i = inactive; [ ] = another dose, or the depositor's remark. This excerpt belongs to a sample that is enriched for hits. Potency means the concentration at half of the fitted maximal effect.

SMILES | Pf Dd2 inh
CC(C)c1ccc(CC(=O)N2CCCc3ncc(C(=O)Nc4ccn(C)n4)cc32)cc1 | -12%[44.1 µM]
CC(C)c1nc2c(c(-c3ccc(O)cc3)n1)CN(C(=O)c1ccc(C(F)(F)F)cc1)CC2 | i
CC(C)C(=O)N1CCOC[C@H](Oc2ccc(C(F)(F)F)cn2)C1 | -14%[44.1 µM]
CCOC(=O)c1[nH]cnc1C(=O)N(CCO)Cc1nccn1C | 16%
COCCNC(=O)[C@@H]1C[C@H](Oc2cccnc2)CN1C(=O)c1ccc(OC)c(F)c1 | 20%
O=C1Cc2c(-c3ccc(N4CCOCC4)cc3)n[nH]c2CN1CCc1ccncc1 | -9%[44.1 µM]
CCOC(=O)C1(Cc2ccccc2)CCCN(C(=O)c2ccccc2SC)C1 (stereo not drawn) | -34%
COc1ccccc1NC(=O)CCn1cc(-c2nccn2C)nn1 | -10%
Cc1ccc2[nH]c(=O)c(CN3CCCN(c4ccncc4)CC3)cc2c1 | -9%
CCOc1ccccc1CN1CCn2c(nnc2[C@@H]2C[C@@H](O)CN2C)C1 | -9%
Cc1cc(C)c(S(=O)(=O)NCCn2c(C)cnc2C2CC2)c(C)c1 | 11µM*
Cn1cc(CN(C(=O)Nc2ccccc2)C2CCCCC2)c2ccccc21 | 3.2µM*
O=C(c1cc(=O)[nH]c2cc(F)ccc12)N1CCCC(CCc2ccc(F)cc2)C1 (stereo not drawn) | -16%
CCc1cc(=O)n(CC(=O)Nc2ccc(N(C)C)cc2)c(-c2ccccc2)n1 | i
C=CCn1c(-c2cccs2)cn2cc(C(=O)NC(CC)CO)nc2c1=O (stereo not drawn) | 1%
Cc1ccc(-n2c(C3CCN(C(=O)c4ccc(F)c(Cl)c4)CC3)n[nH]c2=O)cc1 | -4%
Cc1[nH]c2ccccc2c1SCCNC(=O)c1ccc(F)cc1 | -28%
Cc1ccc(C(C)NC(=O)c2cc(COc3ccccc3)[nH]n2)c(C)c1 (stereo not drawn) | i
COCCCNC(=O)c1ccc(Cn2c(SCc3ccc(F)cc3)nc3cccnc32)cc1 | -22%
O=C1CO[C@H]2CN(Cc3ncc[nH]3)C[C@H]2N1Cc1ccccc1 | i
CCCCCNC(=O)CCN(CC)C(=O)c1cc(C)oc1C | i
Cc1ccc(C2Cn3nnc(C(=O)N4CCC(C(=O)NCCc5cccs5)CC4)c3CO2)cc1 (stereo not drawn) | 3%
CCn1ccnc1CN1CCC(Oc2ccccc2OC)(C(=O)O)CC1 | -4%
CC(=O)c1ccc(N2CCN(C(=O)c3ccc(Cn4c(=O)[nH]c5ccccc5c4=O)cc3)CC2)cc1 | 7.9µM*
O=C1c2oc3ccccc3c(=O)c2C(c2cccc(O)c2)N1Cc1ccc(F)cc1 (stereo not drawn) | 14µM*
SMILES | Pf Dd2 inh
O=C(C[C@H]1NC(=O)c2ccccc2NC1=O)Nc1ccncc1 | -4%
CN(C)c1ccc(-c2ccnc(N[C@H]3CO[C@H]4[C@@H]3OC[C@H]4OC(=O)Nc3cccc(C(F)(F)F)c3)n2)cc1 | -26%
CCOC(=O)c1ccc(NC(=O)CC2Nc3ccccc3NC2=O)cc1 (stereo not drawn) | 13µM*
CN1CCN(C(=O)C2CCCN(C3CCN(c4cc(C#N)ccn4)CC3)C2)CC1 (stereo not drawn) | -21%
O=C(CCc1cccnc1)N1CC[C@@H](c2ccc3ccccc3c2)[C@H](O)C1 | -10%
Cc1c(C(=O)Nc2cc(F)ccc2F)sc2nc(-c3ccc(F)cc3)cn12 | i
Cc1ccc2nc(CN(C)C(=O)c3ccc(C)c(N4CCNC4=O)c3)[nH]c2c1 | -1%
N#Cc1cccc(CN2Cc3[nH]cnc3C[C@H]2C(=O)NCc2ccco2)c1 | -6%[44.1 µM]
CCc1ccc(S(=O)(=O)c2nnn3c2nc(N2CCC(C)CC2)c2cc(Cl)ccc23)cc1 | i
Cc1nc(C)c(C(=O)N2CCC3(CC2)CC(N2CCOCC2)CCO3)s1 (stereo not drawn) | 39%
Cc1cc(C(F)(F)F)nn1CC(=O)N1CCCC(CO)CCNC(=O)CC1 (stereo not drawn) | -6%
CN(C)c1cccc(-c2cnc(Nc3cccnc3)c3c2CCO3)c1 | 13µM*
CCCN(CCC)C(=O)C1COC2(CCC(C)CC2)N1C(=O)c1ccccc1F (stereo not drawn) | i
O=C(c1cn(CCC2CCCCC2)nn1)N1CCN(C(=O)c2ccco2)CC1 | -28%
COc1ncc(C(=O)NCc2cccnc2N2CCN(C(C)=O)CC2)cn1 | 6%
COc1cccc(S(=O)(=O)N2CCCCCCN(C)C(=O)CC2)c1 | i
CCc1c(C(=O)N2CCCC3(CCNC3)C2)[nH]c2ccccc12 (stereo not drawn) | -5%
Cc1oc(-c2cccc(Cl)c2)nc1CN1CCOCC1 | 2%
Cc1ccc2oc(=O)c3cnn(CC(=O)Nc4ccc(Br)cc4C)c3c2c1 | -6%
O=C(c1ccc(C(F)(F)F)cc1)N1CCC(N2CCCC2=O)CC1 | 13%
CN1CCCC1c1nc(C2CN(C(=O)c3ccco3)C2)no1 (stereo not drawn) | -6%
COc1ccc(CCNc2nc3c(c(=O)n(C)c(=O)n3C)n2Cc2ccccc2Cl)cc1OC | i
CC1=C[C@@H](CNCc2ccco2)[C@H](C(C)C)C[C@H]1Cc1nnc(C(C)(C)C)o1 | 13µM*
Cc1ccc(OCCSc2nc3ccc(NC(=O)c4cccs4)cc3s2)cc1 | 1µM*
COCCc1noc([C@@H]2CC(F)(F)CN2C(=O)c2ccc(C)cn2)n1 | 38%
SMILES | Pf Dd2 inh
C=CCNC(=O)c1coc(COc2ccc3c(c2)C(c2ccc(C)cc2)N(C(=O)C2CC2)CC3)n1 (stereo not drawn) | -14%
Cc1cc2[nH]c(=O)c(=O)[nH]c2cc1S(=O)(=O)N1CCN(c2cccc(C)c2C)CC1 | 7.9µM*
COCc1ccc2c(c1)c(OC(C)(C)C(=O)NCCc1cccnc1)nn2Cc1ccccc1 | i
O=C(NC1CCN(Cc2ccccc2)CC1)c1ccc(Cn2c(=O)c3ccccc3n(Cc3ccc(Cl)cc3)c2=O)cc1 | 5µM*
CCn1ncc(CN2CCCC23CCN(c2ccc(C(F)(F)F)cn2)CC3)c1C | 10µM*
CN1C(=O)c2[nH]nc(-c3ccc(F)cc3)c2C1c1cccc(O)c1 (stereo not drawn) | -5%
O=c1[nH]c2ccccc2n1C1CCN(c2nccc(-c3cccnc3)n2)CC1 | 11µM*
COCc1cn(C[C@H]2C[C@@H](NC(=O)c3cncnc3)[C@H](O)[C@@H]2O)nn1 | -1%[44.1 µM]
CNC(=O)[C@H]1C[C@H](Oc2ccccc2)CN1C(=O)CCc1nc2ccccc2s1 | 9%
COc1ccc(-c2ccnc(N[C@H]3CO[C@H]4[C@@H]3OC[C@H]4OC(=O)Nc3ccc(C(C)=O)cc3)n2)cc1 | 5.6µM*
Cc1nc2ncnn2c(C)c1CCC(=O)N1C[C@@H](N)C[C@H]1C(=O)NC(C)C | -8%
COCc1noc([C@@H]2CN(Cc3ccoc3)C[C@H]2COC)n1 | 7%
Cc1ccc(OCc2ccc(-c3nc(C#N)c(N4CCN(c5cccc(Cl)c5)CC4)o3)o2)cc1 | -8%
Cc1nc(NCCNS(C)(=O)=O)cc(C2CC(O)C2)n1 (stereo not drawn) | i
COc1ccc(NC(=O)CSc2c3c(nc4ccccc24)CCC3)cc1Cl | 51%
O=C(NC1CCN(c2cc(-c3ccc(F)cc3)[nH]n2)C1)c1ccccc1 (stereo not drawn) | -9%
CC(C)(C)OC(=O)N1CCC(c2c(C(=O)NCc3cccs3)cnn2-c2cccc(F)c2)CC1 | 7.9µM*
COc1ccc(CN2C(=O)CO[C@H](c3ccc(NC(=O)Nc4ccccc4)cc3)[C@H]2CO)cc1 | i
COc1ccc(OC)c(NC(=O)c2noc3c2CCCC3)c1 | -14%

High-throughput results as filed in PubChem BioAssay.
